Reference: the supplement of paper PMC10849652
Targets with a hit are over-represented here; the source holds about 7,900 in all. About 0.6% of all pairs of compound and target were hits.

Assays:
Experiment in all cases: log2 fold change, soluble protein after heating vs DMSO (PISA); higher = thermal stabilisation; K562 cells, 10 uM, 30 min; active = over 0.2 and 3.5 SD of the protein, either way, in both replicates (recomputed)
[1] = compound: C1=CC=C(C=C1)[C@H](COC2=CC3=C(C=C2)NC(=O)N3)NC(=O)C4=CC=CN(C4=O)CC5=CC(=C(C=C5)F)F
In short: (§1)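 For each measurement, 10 μM compound was applied for 30 min to K562 cells at 2×10^6 cells/mL. Aliquots were heated for 3 min across 48°C-58°C, pooled, and extracted in PBS with 0.5% NP-40 at 4°C; the supernatant after 21,000xg for 90 min was soluble protein. This was quantified by TMTpro 16plex LC-MS/MS with channel sums equalised, and thermal stability was reported relative to control samples from duplicates, on a log2 fold-change scale.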

[2] = compound: CC1=C(SC2=C1C(=N[C@H](C3=NN=C(N32)C)CC(=O)N)C4=CC=C(C=C4)Cl)C
In short: as §1

[3] = compound: CC1=C2C(=CC=C1)N=C(N(C2=O)C3=CC=CC=C3C)CN4C=NC5=C(N=CN=C54)N
In short: as §1

[4] = compound: Cc1sc2c(c1C)C(c1ccc(Cl)cc1)=N[C@@H](CC(=O)OC(C)(C)C)c1nnc(C)n1-2
In short: as §1

[5] = compound: c1ccc([C@@H]2C[C@H]2NC2CCNCC2)cc1
In short: as §1

Measured: log2 fold change

CMTR1 (UniProt Q8N1G2)
inactive: [1] -0.008 | [2] 0.033 | [3] 0.07 | [4] -0.009 | [5] -0.04

CSNK1A1 isoform 3 (UniProt P48729)
inactive: [1] -0.061

CASTOR2 (UniProt A6NHX0)
Sequence of UniProt A6NHX0 (A6NHX0 whole entry, looked up): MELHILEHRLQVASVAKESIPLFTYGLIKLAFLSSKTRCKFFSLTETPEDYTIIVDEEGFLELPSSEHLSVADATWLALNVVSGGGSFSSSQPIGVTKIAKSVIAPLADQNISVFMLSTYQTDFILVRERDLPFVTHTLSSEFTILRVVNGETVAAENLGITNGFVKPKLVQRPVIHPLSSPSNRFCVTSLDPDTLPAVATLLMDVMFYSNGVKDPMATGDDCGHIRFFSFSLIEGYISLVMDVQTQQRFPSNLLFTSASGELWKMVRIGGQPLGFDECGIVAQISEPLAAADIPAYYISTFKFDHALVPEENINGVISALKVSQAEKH
inactive: [1] 0.056 | [2] 0.078 | [3] 0.039 | [4] -0.065 | [5] -0.016

CLCN3 (UniProt P51790)
inactive: [1] 0.01 | [2] 0.025 | [3] 0.064 | [4] -0.107 | [5] 0.056

CLUH, A0A494C0R8
inactive: [1] -0.121 | [2] -0.004 | [3] 0.025 | [4] 0.152 | [5] 0.096

CERS2 (UniProt Q96G23)
inactive: [1] -0.033 | [2] 0.035 | [3] -0.012 | [4] -0.036 | [5] 0.048

CASP3 (UniProt P42574)
inactive: [1] 0.018 | [2] 0.004 | [3] -0.005 | [4] -0.055 | [5] 0.003

COPS3 (UniProt Q9UNS2)
inactive: [1] 0.011 | [2] 0.001 | [3] 0 | [4] -0.007 | [5] -0.005

CDC26 (UniProt Q8NHZ8)
Sequence of UniProt Q8NHZ8 (Q8NHZ8 whole entry, looked up): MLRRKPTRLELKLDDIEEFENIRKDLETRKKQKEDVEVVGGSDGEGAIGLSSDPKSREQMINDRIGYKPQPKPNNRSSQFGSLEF
inactive: [1] 0.05 | [2] 0.027 | [3] -0.346 | [4] -0.038 | [5] 0.022

CCND3 (UniProt P30281)
inactive: [1] -0.105 | [2] -0.015 | [3] 0.121 | [4] 0.033 | [5] 0.053

CHCHD1 (UniProt Q96BP2)
inactive: [1] 0.07 | [2] -0.056 | [3] -0.031 | [4] 0.168 | [5] 0.021

CMTM3 (UniProt Q96MX0)
Sequence of UniProt Q96MX0 (Q96MX0 whole entry, looked up): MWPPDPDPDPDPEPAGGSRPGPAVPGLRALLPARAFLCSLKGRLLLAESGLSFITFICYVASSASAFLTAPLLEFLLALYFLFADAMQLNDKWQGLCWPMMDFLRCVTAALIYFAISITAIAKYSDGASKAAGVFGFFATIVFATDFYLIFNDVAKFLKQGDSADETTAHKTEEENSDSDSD
inactive: [1] -0.179 | [2] -0.001 | [3] -0.056 | [4] 0.044 | [5] 0.081

CELF2 isoform 3 (UniProt O95319)
inactive: [1] -0.005 | [2] 0.119 | [3] 0.013 | [4] 0.071 | [5] -0.014

CES2 isoform 4 (UniProt O00748)
inactive: [1] 0.041 | [2] -0.069 | [3] 0.061 | [4] 0.118 | [5] -0.141

COX15 (UniProt Q7KZN9)
inactive: [1] -0.027 | [2] 0.071 | [3] 0.036 | [4] -0.013 | [5] -0.02

CNN3 (UniProt Q15417)
inactive: [1] -0.015 | [2] 0.18 | [3] 0.079 | [4] 0.035 | [5] 0.03

CDAN1 (UniProt Q8IWY9)
inactive: [1] -0.035 | [2] -0.049 | [3] 0.051 | [4] 0.091 | [5] 0.022

CD68 (UniProt P34810)
inactive: [1] 0.021

CS (UniProt F8VU34)
inactive: [1] -0.03

CPSF1 (UniProt Q10570)
inactive: [1] -0.012 | [2] -0.049 | [3] -0.017 | [4] 0.132 | [5] 0.006

COX6B1 (UniProt P14854)
inactive: [1] 0.007 | [2] 0.141 | [3] 0.003 | [4] -0.153 | [5] -0.054

C16orf58 (UniProt Q96GQ5)
inactive: [1] 0.023 | [2] 0.025 | [3] 0.088 | [4] -0.042 | [5] 0.013

CCAR1 (UniProt Q8IX12)
inactive: [1] -0.129 | [2] 0.061 | [3] 0.043 | [4] 0.044 | [5] -0.043

CRLF3 (UniProt Q8IUI8)
inactive: [1] -0.03 | [2] 0.045 | [3] 0.087 | [4] 0.088 | [5] -0.036

CBR1 (UniProt P16152)
Sequence of UniProt P16152 (P16152 whole entry, looked up): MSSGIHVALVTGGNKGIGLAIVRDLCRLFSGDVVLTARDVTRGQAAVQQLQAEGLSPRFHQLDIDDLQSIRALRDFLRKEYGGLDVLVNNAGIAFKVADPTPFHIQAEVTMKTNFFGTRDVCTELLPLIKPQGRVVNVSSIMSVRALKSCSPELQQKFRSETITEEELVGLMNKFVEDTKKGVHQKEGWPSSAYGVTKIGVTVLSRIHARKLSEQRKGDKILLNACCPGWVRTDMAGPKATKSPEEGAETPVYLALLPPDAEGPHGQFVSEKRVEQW
inactive: [1] -0.009 | [2] 0.015 | [3] 0.01 | [4] -0.028 | [5] -0.037

CDC123 (UniProt O75794)
inactive: [1] -0.036 | [2] 0 | [3] 0.03 | [4] -0.018 | [5] -0.029

CDK1 (UniProt P06493)
inactive: [1] -0.019 | [2] 0.036 | [3] 0.003 | [4] 0.019 | [5] 0.037

CDC42BPB (UniProt Q9Y5S2)
Sequence of UniProt Q9Y5S2 (Q9Y5S2 whole entry, looked up): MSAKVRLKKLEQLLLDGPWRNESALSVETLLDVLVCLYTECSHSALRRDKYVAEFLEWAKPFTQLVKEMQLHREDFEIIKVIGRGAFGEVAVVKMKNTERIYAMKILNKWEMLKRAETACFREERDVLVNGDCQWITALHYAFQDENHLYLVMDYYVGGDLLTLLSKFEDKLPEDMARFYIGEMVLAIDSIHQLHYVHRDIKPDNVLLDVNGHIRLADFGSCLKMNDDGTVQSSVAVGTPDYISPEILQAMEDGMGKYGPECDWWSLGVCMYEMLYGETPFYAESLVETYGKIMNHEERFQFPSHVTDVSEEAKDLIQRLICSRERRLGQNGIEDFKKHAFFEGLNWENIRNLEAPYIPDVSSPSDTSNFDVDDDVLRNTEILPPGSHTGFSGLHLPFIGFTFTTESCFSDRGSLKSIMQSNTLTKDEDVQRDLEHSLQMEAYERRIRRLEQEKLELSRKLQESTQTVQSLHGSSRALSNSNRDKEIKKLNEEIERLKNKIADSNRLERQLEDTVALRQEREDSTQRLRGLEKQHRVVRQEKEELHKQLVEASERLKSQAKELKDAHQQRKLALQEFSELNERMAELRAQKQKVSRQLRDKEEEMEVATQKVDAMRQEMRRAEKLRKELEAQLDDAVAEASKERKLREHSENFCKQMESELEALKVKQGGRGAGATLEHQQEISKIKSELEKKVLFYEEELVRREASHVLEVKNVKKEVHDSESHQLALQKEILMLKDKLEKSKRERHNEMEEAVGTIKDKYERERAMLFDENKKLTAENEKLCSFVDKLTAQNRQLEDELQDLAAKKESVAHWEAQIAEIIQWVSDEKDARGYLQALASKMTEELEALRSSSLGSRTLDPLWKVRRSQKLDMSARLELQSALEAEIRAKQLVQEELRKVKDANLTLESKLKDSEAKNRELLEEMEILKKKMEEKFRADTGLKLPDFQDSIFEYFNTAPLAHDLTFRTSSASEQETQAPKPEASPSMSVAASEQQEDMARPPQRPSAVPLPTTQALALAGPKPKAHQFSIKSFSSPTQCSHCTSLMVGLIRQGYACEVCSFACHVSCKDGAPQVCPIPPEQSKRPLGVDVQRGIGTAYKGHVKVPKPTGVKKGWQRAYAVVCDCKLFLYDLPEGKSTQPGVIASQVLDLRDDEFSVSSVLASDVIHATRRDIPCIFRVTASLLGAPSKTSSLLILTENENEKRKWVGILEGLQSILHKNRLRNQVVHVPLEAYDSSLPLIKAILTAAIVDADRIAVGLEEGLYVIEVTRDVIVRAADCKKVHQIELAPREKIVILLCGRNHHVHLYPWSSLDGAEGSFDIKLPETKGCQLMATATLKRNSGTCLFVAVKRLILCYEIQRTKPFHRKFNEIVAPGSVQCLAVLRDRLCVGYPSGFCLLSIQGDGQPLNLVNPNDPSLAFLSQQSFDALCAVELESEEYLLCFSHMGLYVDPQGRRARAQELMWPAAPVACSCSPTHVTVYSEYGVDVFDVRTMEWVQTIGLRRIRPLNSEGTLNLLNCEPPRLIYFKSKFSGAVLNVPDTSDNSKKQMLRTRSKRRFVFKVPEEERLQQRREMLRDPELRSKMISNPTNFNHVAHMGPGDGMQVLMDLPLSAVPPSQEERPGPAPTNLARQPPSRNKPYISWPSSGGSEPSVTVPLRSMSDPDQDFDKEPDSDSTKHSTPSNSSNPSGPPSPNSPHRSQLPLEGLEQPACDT
inactive: [1] -0.114 | [2] -0.031 | [3] 0.009 | [4] 0.025 | [5] -0.004

CLPTM1L (UniProt Q96KA5)
inactive: [1] -0.011 | [2] 0.013 | [3] 0.024 | [4] -0.145 | [5] 0.01

CCDC82 (UniProt Q8N4S0)
inactive: [1] -0.018 | [2] 0.056 | [3] 0.033 | [4] 0.043 | [5] 0.004

CPSF3 (UniProt Q9UKF6)
inactive: [1] -0.016 | [2] 0.024 | [3] 0.036 | [4] -0.026 | [5] 0.009

CEPT1 (UniProt Q9Y6K0)
inactive: [1] -0.064 | [2] 0.105 | [3] 0.074 | [4] -0.121 | [5] -0.054

CASP7 isoform 3 (UniProt P55210)
inactive: [1] 0.12

CD53 (UniProt P19397)
inactive: [1] -0.05 | [2] 0.142 | [3] 0.106 | [4] 0.083 | [5] 0.014

CLPX (UniProt O76031)
inactive: [1] 0.011 | [2] -0.02 | [3] 0.013 | [4] -0.035 | [5] 0.048

COQ7 (UniProt Q99807)
inactive: [1] -0.038 | [2] 0.016 | [3] 0.029 | [4] 0.014 | [5] 0.048

CDC42SE1 (UniProt Q9NRR8)
Sequence of UniProt Q9NRR8 (Q9NRR8 whole entry, looked up): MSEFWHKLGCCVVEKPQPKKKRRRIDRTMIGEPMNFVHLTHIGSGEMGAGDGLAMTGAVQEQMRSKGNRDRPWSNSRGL
inactive: [1] -0.151 | [2] 0.016 | [3] 0.088 | [4] -0.076 | [5] -0.007

CD55 isoform 7 (UniProt P08174)
Sequence of UniProt P08174 (P08174 whole entry, looked up): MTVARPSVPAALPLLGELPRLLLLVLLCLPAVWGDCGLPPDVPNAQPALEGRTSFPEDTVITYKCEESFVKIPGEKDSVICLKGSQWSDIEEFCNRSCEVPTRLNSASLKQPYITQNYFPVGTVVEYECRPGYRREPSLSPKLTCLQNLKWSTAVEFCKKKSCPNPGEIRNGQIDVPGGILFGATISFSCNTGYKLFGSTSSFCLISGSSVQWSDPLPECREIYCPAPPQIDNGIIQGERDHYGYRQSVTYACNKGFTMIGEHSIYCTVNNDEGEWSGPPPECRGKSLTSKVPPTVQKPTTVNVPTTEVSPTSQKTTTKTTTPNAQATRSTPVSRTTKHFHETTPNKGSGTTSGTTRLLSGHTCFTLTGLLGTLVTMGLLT
inactive: [1] 0.026 | [2] -0.058 | [3] -0.009 | [4] -0.066 | [5] -0.049

CHERP (UniProt Q8IWX8)
inactive: [1] -0.023 | [2] -0.07 | [3] 0.008 | [4] 0.101 | [5] 0.018

CPSF6 isoform 2 (UniProt Q16630)
inactive: [1] 0.036 | [2] -0.038 | [3] 0.048 | [4] 0.02 | [5] -0.016

CLASP2 isoform 3 (UniProt O75122)
inactive: [1] -0.065 | [2] 0.053 | [3] 0.091 | [4] -0.024 | [5] -0.014

CNOT2 (UniProt Q9NZN8)
inactive: [1] 0.024 | [2] -0.014 | [3] 0.056 | [4] 0.031 | [5] -0.002

CASP10 isoform 4 (UniProt Q92851)
Sequence of UniProt Q92851 (Q92851 whole entry, looked up): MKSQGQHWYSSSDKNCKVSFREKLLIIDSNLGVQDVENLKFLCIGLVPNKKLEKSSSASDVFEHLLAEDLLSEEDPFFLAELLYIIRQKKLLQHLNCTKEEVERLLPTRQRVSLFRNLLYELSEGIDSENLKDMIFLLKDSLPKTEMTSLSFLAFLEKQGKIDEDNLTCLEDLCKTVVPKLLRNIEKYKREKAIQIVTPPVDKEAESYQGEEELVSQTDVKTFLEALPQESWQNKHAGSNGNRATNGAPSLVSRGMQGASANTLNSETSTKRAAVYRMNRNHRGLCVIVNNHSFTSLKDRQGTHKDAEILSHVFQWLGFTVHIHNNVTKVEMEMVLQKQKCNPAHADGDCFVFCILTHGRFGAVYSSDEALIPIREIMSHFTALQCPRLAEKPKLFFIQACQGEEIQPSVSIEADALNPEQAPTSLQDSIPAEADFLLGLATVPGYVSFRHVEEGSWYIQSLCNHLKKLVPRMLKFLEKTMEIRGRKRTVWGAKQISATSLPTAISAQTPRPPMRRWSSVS
inactive: [1] 0.064 | [2] 0.189 | [3] 0.114 | [4] 0.002 | [5] -0.145

CRK (UniProt P46108)
inactive: [1] 0 | [2] 0.013 | [3] 0.005 | [4] 0.028 | [5] -0.01

CNTN4 (UniProt Q8IWV2)
inactive: [1] 0.093 | [2] 0.154 | [3] 0.103 | [4] -0.075 | [5] -0.106

CEMIP2 (UniProt Q9UHN6)
Sequence of UniProt Q9UHN6 (Q9UHN6 whole entry, looked up): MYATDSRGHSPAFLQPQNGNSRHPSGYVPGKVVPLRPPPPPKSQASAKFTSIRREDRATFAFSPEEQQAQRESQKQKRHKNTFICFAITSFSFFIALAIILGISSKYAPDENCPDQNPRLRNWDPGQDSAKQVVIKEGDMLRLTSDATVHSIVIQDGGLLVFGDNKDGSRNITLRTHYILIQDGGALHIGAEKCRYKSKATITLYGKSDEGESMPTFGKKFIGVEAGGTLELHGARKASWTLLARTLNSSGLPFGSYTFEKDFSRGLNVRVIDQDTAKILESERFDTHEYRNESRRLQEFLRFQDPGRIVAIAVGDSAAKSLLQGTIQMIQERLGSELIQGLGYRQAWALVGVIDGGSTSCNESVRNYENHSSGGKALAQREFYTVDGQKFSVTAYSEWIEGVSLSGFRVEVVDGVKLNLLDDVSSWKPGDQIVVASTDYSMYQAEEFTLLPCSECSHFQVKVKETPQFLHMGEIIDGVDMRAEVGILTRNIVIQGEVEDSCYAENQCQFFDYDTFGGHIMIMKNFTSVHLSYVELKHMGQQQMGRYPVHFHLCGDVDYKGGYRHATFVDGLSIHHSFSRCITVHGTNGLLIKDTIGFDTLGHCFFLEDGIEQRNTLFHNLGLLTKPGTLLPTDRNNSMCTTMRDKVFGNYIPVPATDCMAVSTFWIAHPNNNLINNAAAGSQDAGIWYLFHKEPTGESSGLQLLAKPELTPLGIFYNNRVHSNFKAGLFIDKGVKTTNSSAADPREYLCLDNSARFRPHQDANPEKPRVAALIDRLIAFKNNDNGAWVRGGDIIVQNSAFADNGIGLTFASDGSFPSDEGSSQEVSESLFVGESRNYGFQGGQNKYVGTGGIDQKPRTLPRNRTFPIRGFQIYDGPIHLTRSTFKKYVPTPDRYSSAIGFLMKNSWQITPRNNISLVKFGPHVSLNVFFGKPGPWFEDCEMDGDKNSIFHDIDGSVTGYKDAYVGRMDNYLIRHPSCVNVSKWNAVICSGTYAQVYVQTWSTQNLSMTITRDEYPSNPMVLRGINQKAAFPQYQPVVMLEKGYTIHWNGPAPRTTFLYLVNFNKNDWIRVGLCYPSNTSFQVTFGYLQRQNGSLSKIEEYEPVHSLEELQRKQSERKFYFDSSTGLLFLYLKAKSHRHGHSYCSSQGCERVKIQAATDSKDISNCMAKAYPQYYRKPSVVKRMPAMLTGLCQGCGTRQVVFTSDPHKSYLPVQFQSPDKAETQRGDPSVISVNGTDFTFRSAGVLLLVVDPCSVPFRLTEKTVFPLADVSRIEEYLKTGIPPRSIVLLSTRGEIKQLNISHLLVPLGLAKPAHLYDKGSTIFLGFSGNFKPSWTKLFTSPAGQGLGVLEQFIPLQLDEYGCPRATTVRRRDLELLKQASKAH
inactive: [1] -0.03 | [2] -0.017 | [3] 0.08 | [4] -0.04 | [5] 0.081

CSTF2 (UniProt P33240)
inactive: [1] 0.017 | [2] 0.04 | [3] 0.057 | [4] -0.026 | [5] 0.021

CA1 (UniProt P00915)
inactive: [1] -0.007 | [2] 0.039 | [3] 0.019 | [4] 0.007 | [5] 0.018

CREB3L2 (UniProt Q70SY1)
inactive: [1] 0.331 | [2] -0.15 | [3] 0.296 | [4] -0.143 | [5] -0.247

COX20 isoform 2 (UniProt Q5RI15)
inactive: [1] 0.071 | [2] 0.05 | [3] 0 | [4] -0.022 | [5] 0.042

COASY isoform 2 (UniProt Q13057)
inactive: [1] -0.03 | [2] 0.054 | [3] 0.053 | [4] -0.037 | [5] -0.021

CLINT1 isoform 3 (UniProt Q14677)
inactive: [1] 0.053 | [2] -0.039 | [3] -0.01 | [4] 0.046 | [5] 0.044

CHMP4B (UniProt Q9H444)
inactive: [1] -0.015 | [2] -0.004 | [3] 0.031 | [4] 0.056 | [5] 0.054

C19orf53 (UniProt Q9UNZ5)
inactive: [1] 0.105 | [2] -0.258 | [3] -0.266 | [4] 0.203 | [5] -0.01

CCAR2 isoform 2 (UniProt Q8N163)
inactive: [1] -0.057 | [2] -0.014 | [3] 0.079 | [4] -0.089 | [5] 0.011
